From PubChem BioAssay (EPA / NIEHS)
Inconclusive results are not listed. Calls of active or inactive are those of the source. The calls were made as follows, unless noted: active = hit-call score of the fitted dose curve at least 0.9, where 1 is the maximum; inactive = score below 0.9.

Tests used:
[1] = target: Glucocorticoid receptor (Homo sapiens) (UniProt P04150); test: ATG_GR_TRANS: Attagene TRANS-FACTORIAL HepG2 Assay for human Glucocorticoid Receptor (GR) (AID 2282978; active = hit-call score of the fitted dose curve at least 0.9, where 1 is the maximum;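 also: activators score as hits since higher reporter transcript over DMSO is fitted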); settings: HepG2 Attagene TRANS GR reporter, mRNA transcription
How it was run: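 Exogenous NR-GAL4 fusion activity was assessed through induced GAL4-UAS reporter transcripts in transfected human HepG2 cells, quantified after 24 h by RT-PCR and fluorescent capillary electrophoresis with DMSO as baseline.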

[2] = target: Bile acid receptor (Homo sapiens) (UniProt Q96RI1); test: ATG_FXR_TRANS: Attagene TRANS-FACTORIAL HepG2 Assay for Farnesoid X Receptor (FXR) (AID 2282979; active = hit-call score of the fitted dose curve at least 0.9, where 1 is the maximum;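 also: hits raise reporter mRNA above DMSO so AC50 marks FXR activation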); settings: HepG2 Attagene TRANS FXR-GAL4 reporter transcription
How it was run: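 Read-out: fluorescent reporter transcripts quantified by capillary electrophoresis after RT-PCR of total RNA. Source cells were HepG2 transiently carrying chimeric NR-GAL4 plus GAL4-UAS reporter units, dosed 24 h. Activity fitted upward relative to DMSO baseline.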

[3] = target: Oxysterols receptor LXR-alpha (Homo sapiens) (UniProt Q13133); test: ATG_LXRa_TRANS: Attagene TRANS-FACTORIAL HepG2 Assay for human Liver X Receptor alpha (LXRa) (AID 2282980; active = hit-call score of the fitted dose curve at least 0.9, where 1 is the maximum); settings: HepG2 Attagene TRANS reporter, LXRa transactivation
How it was run: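 Read-out: reporter transcript levels by RT-PCR plus capillary electrophoresis, fluorescence intensity. Transiently transfected HepG2, exogenous NR-GAL4 chimera, GAL4-UAS reporters; 24 h compound exposure. Activity = increase over DMSO negative control.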

[4] = target: Oxysterols receptor LXR-beta (Homo sapiens) (UniProt P55055); test: ATG_LXRb_TRANS: Attagene TRANS-FACTORIAL HepG2 Assay for human Liver X Receptor beta (LXRb) (AID 2282981; active = hit-call score of the fitted dose curve at least 0.9, where 1 is the maximum); settings: HepG2 Attagene TRANS GAL4-LXRb reporter, mRNA
How it was run: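 Measures induction of a Gal4-driven reporter transcript in HepG2 cells expressing an exogenous LXRb-Gal4 fusion. Cells are exposed to compound for 24 h before RNA isolation and RT-PCR with capillary electrophoresis detection.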

[5] = target: Transcriptional activator Myb (Homo sapiens) (UniProt P10242); test: ATG_Myb_CIS: Attagene CIS-FACTORIAL HepG2 Assay for human Myeloblastosis (Myb) Proto-Oncogene Transcription Factor (AID 2282986); settings: HepG2 Attagene CIS-FACTORIAL Myb reporter transcription; actives raise or lower the signal
How it was run: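 In this HepG2 transient-transfection format, cis-regulated reporter mRNA is quantified 24 h post-dosing by RT-PCR with capillary electrophoresis, fitted bidirectionally to DMSO baseline.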

[6] = ATG_NFI_CIS: Attagene CIS-FACTORIAL HepG2 Assay for human Nuclear Factor I (NFI) (AID 2282989); settings: HepG2 cis-regulatory reporter, NFI response element transcription; actives raise or lower the signal
How it was run: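 Reporter transcription driven by endogenous transcription factors in HepG2 cells; 24 h treatment. Quantitation by labelled RT-PCR fragments on capillary electrophoresis, gain- or loss-of-signal relative to DMSO.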

[7] = target: Myc proto-oncogene protein (Homo sapiens) (UniProt P01106); test: ATG_Myc_CIS: Attagene CIS-FACTORIAL HepG2 Assay for human Myelocytomatosis (Myc) Proto-Oncogene Transcription Factor (AID 2282990); settings: HepG2, Attagene cis-reporter transcription factor activity; actives raise or lower the signal
How it was run: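 Multiplexed cis-reporter transcription in HepG2 cells after 24 h chemical treatment. Reporter mRNA measured by RT-PCR and capillary electrophoresis fluorescence; activity fitted bidirectionally against DMSO control.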

[8] = ATG_NF_kB_CIS: Attagene CIS-FACTORIAL HepG2 Assay for human Nuclear Factor Kappa B (NF-kB) (AID 2282991); settings: HepG2 Attagene cis-factorial NF-kB reporter mRNA; actives raise or lower the signal
How it was run: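 Endpoint from a 52-component multiplexed HepG2 reporter panel: cis-regulated transcription units transiently transfected, 24 h dosing, reporter mRNA quantified by RT-PCR and capillary electrophoresis, scored as increase or decrease against DMSO.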

[9] = ATG_NRF2_ARE_CIS: Attagene CIS-FACTORIAL HepG2 Assay for human Nuclear Factor Erythroid 2 Related Factor 2 (NFR2) response to Antioxidant Response Elements (ARE) (AID 2282992); settings: HepG2 Attagene ARE/NRF2 reporter, transcription factor activity; actives raise or lower the signal
How it was run: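 Readout: reporter mRNA quantified by RT-PCR plus FAM-labelled primer extension, HpaI digestion and capillary electrophoresis, 24 h after dosing transfected HepG2 cells. Gain or loss of signal is fitted bidirectionally against DMSO baseline.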

[10] = ATG_Oct_MLP_CIS: Attagene CIS-FACTORIAL HepG2 Assay for human Octamer-Binding Transcription Factor (Oct) (AID 2282993); settings: HepG2 Attagene cis-factorial Oct reporter, mRNA; actives raise or lower the signal
How it was run: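 Transfected HepG2 cells, 24 h treatment. Reporter mRNA quantified by RT-PCR–capillary electrophoresis; bidirectional fitting against DMSO.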

[11] = target: Cellular tumor antigen p53 (Homo sapiens) (UniProt P04637); test: ATG_p53_CIS: Attagene CIS-FACTORIAL HepG2 Assay for human p53 Transcription Factor (AID 2282994); settings: HepG2 p53 cis-element reporter, Attagene mRNA; actives raise or lower the signal
How it was run: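 Read-out: reporter mRNA by RT-PCR plus capillary electrophoresis with fluorescence detection. Human HepG2 liver cells carried transfected multi-reporter cis-element constructs, dosed 24 h. Gain or loss of signal fitted bidirectionally against DMSO control.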

[12] = ATG_M_06_TRANS: Attagene TRANS-FACTORIAL HepG2 Assay for M06 Transcription Factor (Internal Marker) (AID 2282983; active = hit-call score of the fitted dose curve at least 0.9, where 1 is the maximum); settings: HepG2 Attagene TRANS M06 internal marker reporter
How it was run: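 Read-out: fluorescent reporter cDNA fragments resolved by capillary electrophoresis after RT-PCR and HpaI cut. Source cells were HepG2 carrying transfected multi-reporter GAL4 constructs, dosed 24 h. Increase over DMSO control analysed.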

[13] = ATG_M_32_TRANS: Attagene TRANS-FACTORIAL HepG2 Assay for M32 Transcription Factor (Internal Marker) (AID 2282984; active = hit-call score of the fitted dose curve at least 0.9, where 1 is the maximum;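 also: transcript level of a background control reporter unit measured by RT-PCR and capillary electrophoresis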); settings: HepG2 Attagene TRANS M32 internal marker reporter
How it was run: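 After 24 h dosing of transfected HepG2 cells, total RNA was reverse-transcribed, reporter sequences PCR-amplified, 6-FAM labelled by primer extension and HpaI-digested before capillary electrophoresis. Signal increase over DMSO was fitted.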

[14] = target: Nuclear receptor subfamily 4 group A member 2 (Homo sapiens) (UniProt P43354); test: ATG_NURR1_TRANS: Attagene TRANS-FACTORIAL HepG2 Assay for human Nuclear Receptor Related Protein 1 (NURR1) (AID 2282985; active = hit-call score of the fitted dose curve at least 0.9, where 1 is the maximum); settings: HepG2 Attagene TRANS reporter, mRNA readout
How it was run: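 Chimeric NR-Gal4 fusion activity measured in HepG2 after 24 h treatment. Reporter transcripts detected by RT-PCR and capillary electrophoresis fluorescence; positive-direction curve fitting against DMSO.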

[15] = target: Nuclear respiratory factor 1 (Homo sapiens) (UniProt Q16656); test: ATG_NRF1_CIS: Attagene CIS-FACTORIAL HepG2 Assay for human Nuclear Respiratory Factor 1 (NRF1) Orphan Gene (AID 2282987); settings: HepG2 NRF1 cis-element reporter, Attagene multiplex; actives raise or lower the signal
How it was run: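 Using DMSO as baseline, gain- or loss-of-signal was fitted for reporter mRNA levels in HepG2 cells transiently transfected with cis-regulated reporter units. Samples were taken 24 h after dosing and read by RT-PCR with capillary electrophoresis.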

[16] = target: Estrogen-related receptor gamma (Homo sapiens) (UniProt P62508); test: ATG_ERRg_TRANS: Attagene TRANS-FACTORIAL HepG2 Assay for human Estrogen-Related Receptor gamma (ERRg) (AID 2282977; active = hit-call score of the fitted dose curve at least 0.9, where 1 is the maximum;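 also: hits increase reporter signal over DMSO so potencies reflect activators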); settings: HepG2 Attagene TRANS reporter, ERRg transactivation
How it was run: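 Exogenous NR-Gal4 chimera activity measured as reporter transcript induction after 24 h in transiently transfected HepG2 cells. RNA reverse-transcribed, PCR-amplified, 6-FAM-labelled and resolved by capillary electrophoresis; increase over DMSO baseline.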

[17] = target: Hepatocyte nuclear factor 4-alpha (Homo sapiens) (UniProt P41235); test: ATG_HNF4a_TRANS: Attagene TRANS-FACTORIAL HepG2 Assay for human Hepatocyte Nuclear Factor 4 alpha (HNF4a) (AID 2282982; active = hit-call score of the fitted dose curve at least 0.9, where 1 is the maximum); settings: HepG2 HNF4a transactivation reporter, mRNA readout
How it was run: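 In this trans-factorial format, a chimeric HNF4a-GAL4 fusion drives a GAL4-UAS reporter in transfected HepG2 liver cells. After 24 h treatment, reporter mRNA induction is measured by RT-PCR with capillary electrophoresis, relative to DMSO.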

[18] = BSK_3C_TissueFactor: BioMAP Diversity Plus: 3C Assay for Tissue Factor Biomarker Activity (AID 2282997); settings: BioMAP 3C HUVEC, tissue factor biomarker readout; actives raise or lower the signal
How it was run: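 HUVEC, 3C system, 24 h post-dose; Tissue Factor by ELISA; bidirectional fit vs DMSO baseline.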

[19] = BSK_3C_uPAR: BioMAP Diversity Plus: 3C Assay for Urokinase-type plasminogen activator receptor (uPAR) Biomarker Activity (AID 2282998); settings: BioMAP 3C HUVEC, uPAR biomarker ELISA; actives raise or lower the signal
How it was run: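 Readout: ELISA for surface uPAR. System: human umbilical vein endothelial primary cells, 24 h after chemical exposure. Analysis: bidirectional fit, DMSO baseline.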

[20] = BSK_3C_VCAM1: BioMAP Diversity Plus: 3C Assay for Vascular cell adhesion molecule 1 (VCAM1) Biomarker Activity (AID 2282999); settings: BioMAP 3C HUVEC, VCAM1 ELISA, cytokine-stimulated; actives raise or lower the signal
How it was run: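 Vascular primary endothelium (human umbilical vein) was exposed to chemicals and assayed 24 h later. VCAM-1 levels came from ELISA, with DMSO serving as baseline for bidirectional fitting.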

Measured: AC50

Chain of Oxysterols receptor LXR-beta (Homo sapiens) (P55055 whole entry, looked up, the tested form may be a part): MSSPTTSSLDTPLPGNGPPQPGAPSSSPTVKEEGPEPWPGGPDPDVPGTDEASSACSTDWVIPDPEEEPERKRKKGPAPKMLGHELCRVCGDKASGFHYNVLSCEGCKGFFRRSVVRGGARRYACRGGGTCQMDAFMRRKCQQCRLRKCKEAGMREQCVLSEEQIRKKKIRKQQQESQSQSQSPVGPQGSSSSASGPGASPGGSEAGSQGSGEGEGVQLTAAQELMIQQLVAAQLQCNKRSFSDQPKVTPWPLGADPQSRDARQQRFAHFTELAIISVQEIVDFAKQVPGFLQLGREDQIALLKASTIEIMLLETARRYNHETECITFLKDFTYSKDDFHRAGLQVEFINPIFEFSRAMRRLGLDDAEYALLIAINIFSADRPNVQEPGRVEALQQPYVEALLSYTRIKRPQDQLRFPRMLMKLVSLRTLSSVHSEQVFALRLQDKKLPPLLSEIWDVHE
Chain of Myc proto-oncogene protein (Homo sapiens) (P01106 whole entry, looked up): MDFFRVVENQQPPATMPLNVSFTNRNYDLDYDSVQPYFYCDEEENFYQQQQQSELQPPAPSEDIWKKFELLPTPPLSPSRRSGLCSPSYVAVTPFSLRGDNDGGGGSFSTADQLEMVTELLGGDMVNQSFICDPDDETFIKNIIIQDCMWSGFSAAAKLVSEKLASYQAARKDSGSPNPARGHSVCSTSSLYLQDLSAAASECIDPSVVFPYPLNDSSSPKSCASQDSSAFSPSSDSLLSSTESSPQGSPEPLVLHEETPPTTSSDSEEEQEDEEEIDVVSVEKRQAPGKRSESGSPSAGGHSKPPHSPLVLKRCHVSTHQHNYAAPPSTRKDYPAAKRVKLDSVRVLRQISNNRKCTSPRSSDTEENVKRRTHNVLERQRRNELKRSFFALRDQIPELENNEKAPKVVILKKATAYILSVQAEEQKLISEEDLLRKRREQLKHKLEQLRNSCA
Chain of Nuclear receptor subfamily 4 group A member 2 (Homo sapiens) (P43354 whole entry, looked up, the tested form may be a part): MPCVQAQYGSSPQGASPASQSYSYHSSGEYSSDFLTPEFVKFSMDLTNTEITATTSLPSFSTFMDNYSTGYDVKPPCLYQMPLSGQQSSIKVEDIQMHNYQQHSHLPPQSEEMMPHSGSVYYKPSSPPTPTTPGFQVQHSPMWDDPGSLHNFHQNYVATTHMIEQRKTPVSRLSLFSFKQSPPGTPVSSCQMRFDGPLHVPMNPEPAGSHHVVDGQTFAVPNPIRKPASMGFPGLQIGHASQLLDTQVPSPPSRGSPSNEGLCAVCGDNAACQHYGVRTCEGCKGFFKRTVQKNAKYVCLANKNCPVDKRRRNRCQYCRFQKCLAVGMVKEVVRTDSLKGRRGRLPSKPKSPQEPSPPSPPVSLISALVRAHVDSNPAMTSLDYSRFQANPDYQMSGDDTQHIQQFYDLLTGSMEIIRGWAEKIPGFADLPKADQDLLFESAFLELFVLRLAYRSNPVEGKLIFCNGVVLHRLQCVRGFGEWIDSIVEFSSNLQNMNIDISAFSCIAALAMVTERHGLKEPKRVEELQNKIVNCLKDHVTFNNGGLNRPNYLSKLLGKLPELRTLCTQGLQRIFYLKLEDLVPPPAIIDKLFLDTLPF
Chain of Nuclear respiratory factor 1 (Homo sapiens) (Q16656 whole entry, looked up): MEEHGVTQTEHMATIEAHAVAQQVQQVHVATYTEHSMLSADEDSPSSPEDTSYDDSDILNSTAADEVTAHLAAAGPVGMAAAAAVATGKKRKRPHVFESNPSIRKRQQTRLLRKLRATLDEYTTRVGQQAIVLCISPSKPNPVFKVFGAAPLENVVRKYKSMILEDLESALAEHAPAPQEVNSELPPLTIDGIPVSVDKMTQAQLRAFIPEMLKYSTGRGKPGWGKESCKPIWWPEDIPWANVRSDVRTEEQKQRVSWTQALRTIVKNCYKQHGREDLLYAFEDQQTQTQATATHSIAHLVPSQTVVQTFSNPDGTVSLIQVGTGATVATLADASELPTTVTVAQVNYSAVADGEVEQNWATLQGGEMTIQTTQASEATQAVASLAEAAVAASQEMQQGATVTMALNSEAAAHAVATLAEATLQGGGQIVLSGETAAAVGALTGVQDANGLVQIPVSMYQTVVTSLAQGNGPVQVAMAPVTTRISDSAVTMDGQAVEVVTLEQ
Chain of Cellular tumor antigen p53 (Homo sapiens) (P04637 whole entry, looked up): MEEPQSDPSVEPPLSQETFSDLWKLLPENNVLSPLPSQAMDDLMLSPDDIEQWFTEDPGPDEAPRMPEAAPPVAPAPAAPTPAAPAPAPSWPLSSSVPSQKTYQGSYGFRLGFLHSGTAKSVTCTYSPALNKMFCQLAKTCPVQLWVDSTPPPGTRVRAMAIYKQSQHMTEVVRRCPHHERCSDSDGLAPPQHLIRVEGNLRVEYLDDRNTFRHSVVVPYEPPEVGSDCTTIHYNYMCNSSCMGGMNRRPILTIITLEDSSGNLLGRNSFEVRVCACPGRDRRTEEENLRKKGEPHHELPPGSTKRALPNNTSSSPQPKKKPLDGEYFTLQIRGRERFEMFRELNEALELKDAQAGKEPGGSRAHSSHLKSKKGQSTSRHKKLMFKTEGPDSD
Chain of Hepatocyte nuclear factor 4-alpha (Homo sapiens) (P41235 whole entry, looked up, the tested form may be a part): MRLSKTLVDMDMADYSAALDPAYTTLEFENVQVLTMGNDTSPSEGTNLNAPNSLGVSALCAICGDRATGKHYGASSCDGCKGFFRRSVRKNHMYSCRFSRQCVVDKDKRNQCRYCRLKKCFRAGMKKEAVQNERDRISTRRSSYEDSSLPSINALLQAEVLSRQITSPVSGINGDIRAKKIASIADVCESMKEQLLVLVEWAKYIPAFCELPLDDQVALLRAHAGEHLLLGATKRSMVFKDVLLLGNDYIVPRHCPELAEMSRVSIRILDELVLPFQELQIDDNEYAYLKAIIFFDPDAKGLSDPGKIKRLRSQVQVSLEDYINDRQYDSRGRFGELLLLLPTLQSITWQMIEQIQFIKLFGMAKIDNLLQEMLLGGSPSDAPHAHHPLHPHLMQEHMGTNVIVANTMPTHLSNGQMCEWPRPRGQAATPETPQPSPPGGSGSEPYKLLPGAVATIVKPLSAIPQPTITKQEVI
Chain of Bile acid receptor (Homo sapiens) (Q96RI1 whole entry, looked up, the tested form may be a part): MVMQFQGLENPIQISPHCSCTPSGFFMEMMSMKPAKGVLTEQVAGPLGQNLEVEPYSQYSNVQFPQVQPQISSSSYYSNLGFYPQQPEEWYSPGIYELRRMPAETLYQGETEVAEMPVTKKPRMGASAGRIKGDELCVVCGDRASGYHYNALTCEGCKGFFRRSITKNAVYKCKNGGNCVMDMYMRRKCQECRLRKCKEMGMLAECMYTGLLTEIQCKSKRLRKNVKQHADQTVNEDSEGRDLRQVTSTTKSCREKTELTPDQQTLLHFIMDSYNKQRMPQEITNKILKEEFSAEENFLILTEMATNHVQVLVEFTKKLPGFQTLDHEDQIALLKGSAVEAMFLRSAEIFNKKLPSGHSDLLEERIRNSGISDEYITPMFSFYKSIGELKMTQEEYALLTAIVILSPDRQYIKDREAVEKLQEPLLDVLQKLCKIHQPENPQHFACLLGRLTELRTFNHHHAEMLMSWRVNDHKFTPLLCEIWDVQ
Chain of Oxysterols receptor LXR-alpha (Homo sapiens) (Q13133 whole entry, looked up, the tested form may be a part): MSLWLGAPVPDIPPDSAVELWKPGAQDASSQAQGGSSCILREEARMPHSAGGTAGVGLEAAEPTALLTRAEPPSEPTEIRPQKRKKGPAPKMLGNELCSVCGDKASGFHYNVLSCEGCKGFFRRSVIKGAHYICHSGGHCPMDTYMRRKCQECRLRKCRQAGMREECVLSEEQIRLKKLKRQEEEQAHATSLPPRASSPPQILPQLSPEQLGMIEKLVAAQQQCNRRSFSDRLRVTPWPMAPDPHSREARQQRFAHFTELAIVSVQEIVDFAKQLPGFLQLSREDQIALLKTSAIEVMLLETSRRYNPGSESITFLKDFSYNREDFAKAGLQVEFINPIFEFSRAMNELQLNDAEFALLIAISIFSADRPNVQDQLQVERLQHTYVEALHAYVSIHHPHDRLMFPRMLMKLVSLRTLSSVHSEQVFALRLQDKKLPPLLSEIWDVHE
Chain of Transcriptional activator Myb (Homo sapiens) (P10242 whole entry, looked up): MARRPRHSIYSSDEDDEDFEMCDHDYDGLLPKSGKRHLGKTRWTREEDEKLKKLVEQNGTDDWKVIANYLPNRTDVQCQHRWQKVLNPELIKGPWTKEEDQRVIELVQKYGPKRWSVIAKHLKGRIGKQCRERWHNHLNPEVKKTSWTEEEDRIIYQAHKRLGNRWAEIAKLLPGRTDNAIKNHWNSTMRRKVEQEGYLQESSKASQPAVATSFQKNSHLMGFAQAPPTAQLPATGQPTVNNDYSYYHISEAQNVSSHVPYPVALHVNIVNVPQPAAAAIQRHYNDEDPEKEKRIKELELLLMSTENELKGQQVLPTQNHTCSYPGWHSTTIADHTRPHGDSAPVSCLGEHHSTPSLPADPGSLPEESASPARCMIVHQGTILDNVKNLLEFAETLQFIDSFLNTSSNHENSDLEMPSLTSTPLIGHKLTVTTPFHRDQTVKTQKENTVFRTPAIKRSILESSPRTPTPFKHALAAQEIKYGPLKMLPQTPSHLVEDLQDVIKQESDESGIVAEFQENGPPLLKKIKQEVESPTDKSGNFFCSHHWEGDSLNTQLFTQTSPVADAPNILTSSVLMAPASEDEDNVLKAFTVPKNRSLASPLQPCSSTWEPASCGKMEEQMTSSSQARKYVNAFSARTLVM
Chain of Estrogen-related receptor gamma (Homo sapiens) (P62508 whole entry, looked up, the tested form may be a part): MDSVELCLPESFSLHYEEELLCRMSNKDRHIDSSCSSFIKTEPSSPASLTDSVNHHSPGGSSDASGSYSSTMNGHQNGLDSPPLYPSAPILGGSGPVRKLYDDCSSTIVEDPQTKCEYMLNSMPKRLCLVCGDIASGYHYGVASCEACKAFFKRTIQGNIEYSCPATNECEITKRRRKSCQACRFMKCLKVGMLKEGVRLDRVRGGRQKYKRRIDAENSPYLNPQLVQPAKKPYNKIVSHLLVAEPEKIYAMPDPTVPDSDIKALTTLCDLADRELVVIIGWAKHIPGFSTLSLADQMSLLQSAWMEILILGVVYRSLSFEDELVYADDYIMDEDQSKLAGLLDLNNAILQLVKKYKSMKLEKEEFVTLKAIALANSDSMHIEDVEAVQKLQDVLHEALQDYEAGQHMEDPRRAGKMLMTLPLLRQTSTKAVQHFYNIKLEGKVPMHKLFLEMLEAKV

CC(C)(C)C1CCC(=O)CC1
inactive: [1] | [2] | [3] | [4] | [5] | [6] | [7] | [8] | [9] | [11]
active: [10] 145 µM

CCCCCCCCCCCCc1ccc(O)cc1
active: [4] 15.1 µM
not listed: [7] | [16] | [17] | [18] | [19] | [20]
inactive: all other assays above

Nc1ccc(O)c([N+](=O)[O-])c1
inactive: [16] | [3] | [4] | [17] | [12] | [5] | [6] | [10]
active: [8] 37.2 µM | [9] 57.9 µM

c1ccc(-c2nc3ccccc3[nH]2)cc1
active: [7] 26.1 µM
not listed: [3] | [16] | [18] | [19] | [20]
inactive: all other assays above

Cc1c[nH]c(=O)[nH]c1=O
not listed: [3] | [8] | [13] | [14] | [16] | [18] | [19] | [20]
inactive: all other assays above

CCCCC(CC)COS(=O)(=O)O (configuration not stated)
inactive: [16] | [2] | [17] | [12] | [5] | [15] | [6] | [7] | [8] | [9] | [10]

CCCCCCCOC(=O)c1ccc(O)cc1
active: [9] 39.4 µM | [10] 46 µM
not listed: [3] | [7] | [16] | [18] | [19] | [20]
inactive: all other assays above

CCC1COC(=O)O1 (configuration not stated)
not listed: [14] | [16] | [17] | [18] | [19] | [20]
inactive: all other assays above

O=C(O)C(F)(F)C(F)(F)C(F)(F)C(F)(F)C(=O)O
not listed: [1] | [3] | [4] | [7] | [12] | [13] | [17]
inactive: all other assays above

O=C(O)CC(C(=O)O)S(=O)(=O)O (configuration not stated)
inactive: [16] | [5] | [15] | [6] | [7] | [9] | [10] | [11]

CC1(C)[C@@H]2CC[C@@]1(C)C(=O)C2
inactive: [16] | [13] | [14] | [5] | [15] | [7] | [8] | [9] | [10] | [11]
